From PubChem BioAssay AID602253 (Broad Institute, 2012)
Results with a measured potency or affinity are listed apart.

molecular target: Golgi-associated PDZ and coiled-coil motif-containing protein (Homo sapiens) (UniProt Q9HD26); assay: CAL PDZ domain peptide-binding inhibitors, dose response, biochemical, fluorescence polarization, Cer-tagged CAL PDZ, dry powder (AID 602253); details: Purified CAL PDZ, TMR-peptide fluorescence polarization, 1 h; series mostly up to 35 µM; activity change, negative = inhibition: at the top concentration

Activity change, negative = inhibition, inactive:
COc1ccc(S(=O)(=O)Nc2cc(SCC(=O)O)c(O)c3ccccc23)cc1 -3.93%, O=S(=O)(Nc1cc(Sc2ccccc2)c(O)c2ccccc12)c1ccc(Cl)cc1 -3.34%, O=S(=O)(Nc1ccc(O)c2ccccc12)c1ccccc1 -3.92%, O=C(O)CSc1cc(NS(=O)(=O)c2ccc(Br)cc2)c2ccccc2c1O -4.08%, CCOc1ccc(S(=O)(=O)Nc2cc(SCC(=O)O)c(O)c3ccccc23)cc1 -2.74%, O=C(O)CSc1cc(NS(=O)(=O)c2ccc(Cl)cc2)c2ccccc2c1O -5.53%
